Gli-Sufu antag: antagonists of Gli-Sufu signaling; Sufu-KO-LIGHT fibroblasts, Gli luciferase reporter luminescence; inhibition, % at 5 µM; actives 0.74% (n = 340,000); AID 588413;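 active = inhibition above about 55%, limit read from the data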;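 also: 0% = DMSO-treated cells and 100% = wells with medium but no cells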
SRC3 inh: human NCOA3 inhibition; HEK293 GAL4-SRC3 luciferase reporter, luminescence; inhibition, % at 3.6 µM; actives 0.17% (n = 360,000); AID 588352;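 active = inhibition above a per-campaign cutoff, the mean of all compounds plus 3 SD, cut at about 60% in these data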;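 also: 0% = DMSO-treated cells and 100% = gossypol-treated cells at 36 µM; higher means less SRC3-driven luciferase light from the GAL4 reporter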
LRH-1 inv ag: NR5A2 inverse agonism in reporter assay | actives 0.13% (n = 360,000) | HEK293T StAR-luciferase reporter, LRH-1 transfected, 24 h | inhibition, % at 3.6 µM | AID 602396;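 active = inhibition above the mean inhibition of all tested compounds plus 3 SD, cut at about 73% in these data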;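 also: 0% = DMSO wells and 100% = reporter-only cells lacking LRH-1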
Target sequence (O00482 whole entry, looked up): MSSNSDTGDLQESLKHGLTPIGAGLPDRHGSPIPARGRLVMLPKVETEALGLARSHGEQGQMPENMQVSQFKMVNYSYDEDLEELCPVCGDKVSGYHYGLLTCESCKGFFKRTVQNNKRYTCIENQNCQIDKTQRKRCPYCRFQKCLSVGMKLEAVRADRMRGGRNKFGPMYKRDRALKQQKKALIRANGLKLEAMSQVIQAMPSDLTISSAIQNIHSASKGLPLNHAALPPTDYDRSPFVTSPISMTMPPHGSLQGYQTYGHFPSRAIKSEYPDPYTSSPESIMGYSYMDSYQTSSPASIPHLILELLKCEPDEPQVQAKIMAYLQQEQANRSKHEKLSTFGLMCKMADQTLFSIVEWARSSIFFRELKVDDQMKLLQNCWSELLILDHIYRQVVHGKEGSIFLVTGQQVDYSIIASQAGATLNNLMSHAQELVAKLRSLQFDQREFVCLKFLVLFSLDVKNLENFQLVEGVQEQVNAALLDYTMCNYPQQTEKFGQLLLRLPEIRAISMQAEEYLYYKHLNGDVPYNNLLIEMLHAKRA
SRC2 inh: human SRC2 (NCOA2) inhibition | Q15596 | HEK293 GAL4-SRC2 luciferase reporter, luminescence | inhibition, % at 9 µM | actives 0.17% (n = 370,000) | AID 651957;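 active = inhibition above the mean inhibition of all tested compounds plus 3 SD, set per campaign, cut at about 52% in these data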;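 also: 0% = DMSO treated cells and 100% = cells given Gossypol at 36 µM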
Shn3 inh set2: reduces Shn3 3'UTR luciferase signal in osteoblasts. Clone20 osteoblast Shn3 3'UTR firefly luciferase, 24 h. inhibition, % at 12.5 µM. actives 0.52% (n = 360,000). AID 588674;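 active = mean inhibition of at least 75% with every replicate also reaching 75%; inconclusive = mean inhibition at least 75% but some replicate below; inactive = mean inhibition below 75%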;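 also: 0% = median of neutral control wells and 100% = pilot-screen positive control compound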
NCOA1 inh: inhibitors of human steroid receptor coactivator 1 (SRC1); AID 588354; actives 0.12% (n = 360,000); inhibition, % at 3.6 µM; HEK293 GAL4-SRC1 luciferase reporter, luminescence;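 active = inhibition above the campaign mean plus 3 SD, with each screening campaign given its own cutoff, cut at about 60% in these data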;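 also: 0% = DMSO treated cells and 100% = gossypol at 36 µM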
Gli antag conf: confirmation of Gli-SUFU pathway antagonists. shares compounds with Gli-Sufu antag. Sufu-KO-LIGHT cells, Gli luciferase reporter, luminescence. inhibition, % at 5 µM. actives 40% (n = 2,500). AID 602428;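 active = mean inhibition at 5 µM reaching about 45%, limit read from the data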;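 also: plate controls were DMSO-treated cells for no effect and wells lacking cells for full effect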
Gli cytotox: counter-screen for Gli-SUFU antagonists: cytotoxicity; AID 651994; Sufu-KO-LIGHT cells cytotoxicity, ATP luminescence; shares compounds with Gli-Sufu antag; cytotoxicity, % at 5 µM; actives 32% (n = 2,500);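 active = mean cytotoxicity at 5 µM above about 25%, limit read from the data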;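 also: cells exposed to compound overnight for roughly 16 to 18 hours; plate controls were DMSO wells with cells for no effect and medium without cells for full effect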
Wnt3a cs: inhibits Wnt3a reporter, counter-screen for Gli-SUFU antagonists | shares compounds with Gli-Sufu antag | Wnt-LIGHT cells, Wnt3a-driven luciferase reporter, luminescence | inhibition, % at 6.25 µM | actives 20% (n = 2,500);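 active = mean inhibition above about 25%, limit read from the data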
Active calls of the source: *; ? = inconclusive; / = not tested or not shown. Shown are actives, neighbours in structure and some others; about 1.1% of the full set was active somewhere.

SMILES	Gli-Sufu antag	SRC3 inh	LRH-1 inv ag	SRC2 inh	Shn3 inh set2	NCOA1 inh	Gli antag conf	Gli cytotox	Wnt3a cs
CC1=CN2C(=N)/C(=C/c3ccco3)C(=O)N=C2S1	-65.4	-61.6	-137.0	-69.6	-117.1	-125.5	/	/	/
CC1(C)CC(N2CCCCC2)=CC(=[N+]2CCCCC2)C1	83.7*	48.1	55.5	10.9	?	43.3	87.2*	46.5*	47.6*
CCCCCCCNC1=CC(=O)CC(c2ccccc2)C1 (stereo unspecified)	58.5*	-6.1	-33.9	-26.4	53.5	-12.7	51.5*	23.5	-37.9
CC1=C(C(=O)OCC(C)C)C(c2cccc(F)c2)N2C(=O)C(C)SC2=N1 (stereo unspecified)	65.3*	8.3	5.5	5.5	11.1	-7.2	10.9	-3.4	-12.1
Cc1ccc(NC(=S)NNC(=O)CSc2nnc(-c3ccc(C)cc3)n2C2CCCCC2)cc1	/	/	/	7.3	/	/	/	/	/
CCOC(=O)c1[nH]c2ccccc2c1NC(=O)CN1CCCCC1	6.5	12.5	17.9	8.2	-3.9	-4.2	/	/	/
CCOC(=O)[C@H]1[C@H]2COc3ccc(C)cc3[C@@H]2N2C(=O)c3cc(OC)c(OC)cc3NC(=O)[C@@]12C	-0.7	0.9	1.4	-38.9	-37.0	11.6	/	/	/
COc1ccccc1OCCNC(=O)C1CC(=O)N(c2cccc(SC)c2)C1 (stereo unspecified)	95.5*	11.3	6.6	-5.3	7.5	0.9	27.7	20.2	-25.6
O=C(c1ccc([N+](=O)[O-])cc1)N(Cc1ccc(Cl)cc1)N1C(=O)CCCC1=O	78.2*	-8.8	-6.1	-9.8	8.4	9.7	89.5*	71.4*	10.4
O=C(NC1CCCCN(Cc2cccc(Cl)c2)C1=O)c1ccc(COc2ccccc2)cc1 (stereo unspecified)	/	/	/	18.5	/	/	/	/	/
C=CC[C@@H](CC(=O)N(CCO)Cc1ccccc1)C(=O)NC[C@@H](OC(=O)[C@@H](CC=C)Cc1ccc(F)cc1)c1ccccc1	8.8	-5.0	11.7	-9.0	9.3	-7.1	/	/	/
COc1cc(NC(=O)c2cc3ccccc3cc2OC)ccc1NC(=O)c1cccs1	56.8*	32.9	22.0	20.5	9.3	8.2	34.5	15.6	-71.4
COc1cc(/C=N/NC(=O)c2ccncc2)ccc1OC(=O)c1ccco1	25.0	-10.7	6.5	-1.9	-23.2	-34.6	/	/	/
COc1ccc(-n2nnnc2SCC(=O)Nc2nnc(C)s2)cc1	58.5*	-24.0	-19.9	-22.9	-10.0	-21.2	13.2	-9.5	-5.1
O=C(CCCc1nc(-c2ccccc2Cl)no1)NC1CCCC1	64.3*	62.5*	25.6	90.4*	73.1	45.0	57.2*	-1.3	93.0*
CCC(NC(=O)CCCN1C(=O)COc2ccc(C)cc21)c1ccccc1 (stereo unspecified)	/	/	/	1.2	/	/	/	/	/
O=C(CN1CCOc2ccccc21)N1CCN(c2cccc(Cl)c2)CC1	60.8*	-3.9	-14.7	-22.3	7.1	-21.5	20.0	9.6	-17.2
CC1=C(C(=O)OC(C)C)C(c2ccccc2)NC(=O)N1C (stereo unspecified)	57.2*	7.2	-2.0	14.4	15.2	-5.4	26.3	1.1	-8.7
O=C(CSc1nnc(-c2cccnc2)n1Cc1ccco1)Nc1cc(Cl)ccc1F	/	/	/	5.4	/	/	/	/	/
CCCC(=O)Nc1c(C(=O)OCC)[nH]c2ccccc12	75.4*	7.7	8.8	1.3	-11.9	9.2	14.8	17.1	-49.3
COc1ccc(N2C(=O)c3ccc(C(=O)OC(C)C)cc3C2=O)cc1	91.1*	0.1	8.8	-24.2	6.8	4.5	21.5	19.7	21.5
C=CCSc1nnc(NC(=O)c2cccc(S(=O)(=O)N(C)c3ccccc3)c2)s1	74.4*	9.5	-7.0	-4.1	-33.5	-3.9	12.2	16.8	-8.8

Bioassay records: PubChem, several laboratories
